Laboratory results: PubChem BioAssay (NCI)
About 83,000 compounds went through this panel and 20% of them were active in at least one assay; those are over-represented in the sample as a whole.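 Single-dose data. Exposure time 48 hours. Values below 10 considered active.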 Values without a mark were called inactive. Active and inactive are the calls of the source.

What was measured:
Experiment in all cases: NCI-60 one-dose screen, 48 h (100 = growth as untreated, 0 = no growth, -100 = all killed)
Details in all cases: 10 µM
[1] = test system: NCI-H23 lung
[2] = test system: NCI-H226 lung
[3] = test system: NCI-H322M lung
[4] = test system: HOP-62 NSCLC
[5] = test system: NCI-H460 lung
[6] = test system: HOP-92 NSCLC
[7] = test system: A549/ATCC NSCLC
[8] = test system: 786-0 renal
[9] = test system: COLO 205 colon
[10] = test system: DU-145 prostate
[11] = test system: K-562 leukemia
[12] = test system: MDA-MB-231 breast
[13] = test system: RXF 393 renal
[14] = test system: SF-268 CNS
[15] = test system: SF-295 CNS
[16] = test system: SF-539 CNS
[17] = test system: UACC-257 melanoma
[18] = test system: M14 melanoma
[19] = test system: MALME-3M melanoma

CN(c1ccccc1)c1ncnc2c1ncn2C
growth [1]: 101% | growth [2]: 107% | growth [3]: 115% | growth [4]: 103% | growth [5]: 101% | growth [6]: 105% | growth [7]: 87.3% | growth [8]: 106% | growth [9]: 105% | growth [10]: 108% | growth [11]: 103% | growth [12]: 109% | growth [13]: 122% | growth [14]: 97.5% | growth [15]: 109% | growth [16]: 107% | growth [17]: 87.9% | growth [18]: 104%

CCCC1(c2ccccc2)NC(=O)NC1=O (stereo not given)
growth [1]: 110% | growth [2]: 97% | growth [3]: 124% | growth [4]: 102% | growth [5]: 109% | growth [6]: 78.4% | growth [7]: 119% | growth [9]: 114% | growth [10]: 108% | growth [11]: 135% | growth [19]: 121% | growth [12]: 95.2% | growth [13]: 109% | growth [14]: 98.3% | growth [15]: 122% | growth [16]: 100% | growth [17]: 108%

OCC1OC(OC2C(O)C(CO)OC2(CO)OC2OC(CO)C(O)C(O)C2O)C(O)C(O)C1O (stereo not given)
growth [1]: 103% | growth [2]: 115% | growth [3]: 120% | growth [4]: 98.6% | growth [5]: 111% | growth [6]: 90.3% | growth [7]: 98% | growth [9]: 117% | growth [10]: 116% | growth [11]: 139% | growth [19]: 138% | growth [12]: 99.6% | growth [13]: 118% | growth [14]: 106% | growth [15]: 131% | growth [16]: 96.9% | growth [17]: 97.6%

CCCOC(=O)C(O)c1ccccc1 (stereo not given)
growth [1]: 106% | growth [2]: 105% | growth [3]: 132% | growth [4]: 99.8% | growth [5]: 107% | growth [6]: 95% | growth [7]: 126% | growth [9]: 115% | growth [10]: 113% | growth [11]: 129% | growth [19]: 96.8% | growth [12]: 90% | growth [13]: 111% | growth [14]: 99.7% | growth [15]: 109% | growth [16]: 101% | growth [17]: 108% | growth [18]: 93.8%

CC(C(=O)O)(C1CCCCC1)C1(O)CCCCC1 (stereo not given)
growth [1]: 103% | growth [2]: 102% | growth [3]: 101% | growth [4]: 96.4% | growth [5]: 105% | growth [6]: 104% | growth [7]: 106% | growth [8]: 98.9% | growth [9]: 104% | growth [10]: 108% | growth [11]: 102% | growth [19]: 98.9% | growth [12]: 109% | growth [13]: 99.1% | growth [14]: 99.2% | growth [15]: 82.9% | growth [16]: 103% | growth [18]: 104%

Nc1ccc(NC(=O)c2cccc(N)c2)cc1
growth [1]: 96.7% | growth [2]: 99.1% | growth [3]: 95.2% | growth [4]: 86.5% | growth [5]: 101% | growth [6]: 81.1% | growth [7]: 47.6% | growth [8]: 101% | growth [9]: 114% | growth [10]: 108% | growth [19]: 85.7% | growth [12]: 97.1% | growth [14]: 102% | growth [15]: 92.5% | growth [16]: 96.3% | growth [18]: 104%

O=C(NCCNC(=O)c1ccc(Cl)cc1Cl)c1ccc(Cl)cc1Cl
growth [1]: 114% | growth [2]: 101% | growth [3]: 113% | growth [4]: 87.6% | growth [5]: 105% | growth [6]: 71.8% | growth [7]: 104% | growth [8]: 107% | growth [9]: 129% | growth [10]: 114% | growth [11]: 107% | growth [19]: 112% | growth [12]: 91.8% | growth [13]: 95% | growth [14]: 99.1% | growth [15]: 82.7% | growth [16]: 96.5% | growth [18]: 105%

CC(O)COc1ccc(-c2ccccc2)cc1 (stereo not given)
growth [1]: 108% | growth [2]: 104% | growth [3]: 112% | growth [4]: 102% | growth [5]: 99.2% | growth [6]: 92.7% | growth [7]: 107% | growth [9]: 110% | growth [10]: 108% | growth [11]: 102% | growth [19]: 115% | growth [12]: 96.6% | growth [13]: 106% | growth [14]: 99.4% | growth [15]: 107% | growth [16]: 104% | growth [17]: 119% | growth [18]: 108%

CC(C)OC(C(=O)O)c1ccccc1 (stereo not given)
growth [1]: 101% | growth [2]: 108% | growth [3]: 117% | growth [4]: 91.1% | growth [5]: 109% | growth [6]: 81.3% | growth [7]: 105% | growth [9]: 111% | growth [10]: 113% | growth [11]: 124% | growth [19]: 133% | growth [12]: 99.3% | growth [13]: 117% | growth [14]: 104% | growth [15]: 138% | growth [16]: 102% | growth [17]: 116%

COc1cccc(COC(=O)Nc2ccccc2)c1OC
growth [1]: 110% | growth [2]: 96.6% | growth [3]: 101% | growth [4]: 100% | growth [5]: 103% | growth [6]: 109% | growth [7]: 94.5% | growth [8]: 98.9% | growth [9]: 114% | growth [10]: 104% | growth [11]: 102% | growth [19]: 105% | growth [12]: 104% | growth [13]: 95.8% | growth [14]: 114% | growth [15]: 88.5% | growth [16]: 107% | growth [18]: 105%

N#CSc1cc(S(N)(=O)=O)ccc1N
growth [1]: 104% | growth [2]: 108% | growth [3]: 114% | growth [4]: 104% | growth [5]: 114% | growth [6]: 135% | growth [7]: 102% | growth [9]: 113% | growth [10]: 115% | growth [11]: 113% | growth [19]: 110% | growth [12]: 108% | growth [13]: 119% | growth [14]: 108% | growth [15]: 120% | growth [16]: 102% | growth [17]: 107%

c1ccc(Cc2ccccc2)cc1
growth [1]: 107% | growth [2]: 112% | growth [3]: 96.2% | growth [4]: 101% | growth [5]: 109% | growth [6]: 59.2% | growth [7]: 39.8% | growth [8]: 92.7% | growth [9]: 125% | growth [10]: 103% | growth [11]: 119% | growth [19]: 96% | growth [12]: 105% | growth [14]: 107% | growth [15]: 110% | growth [16]: 93.5% | growth [18]: 112%

O=C(OCC(O)C1OC(c2ccccc2)OC(COC(=O)c2ccccc2)C1O)c1ccccc1 (stereo not given)
growth [1]: 111% | growth [2]: 99.6% | growth [3]: 109% | growth [4]: 99% | growth [5]: 104% | growth [6]: 89.8% | growth [7]: 94.8% | growth [8]: 111% | growth [9]: 99.9% | growth [10]: 118% | growth [11]: 101% | growth [19]: 105% | growth [12]: 107% | growth [13]: 96.3% | growth [14]: 110% | growth [15]: 77.3% | growth [16]: 103% | growth [18]: 110%

COc1cc(/C=C/C(=O)c2ccccc2)cc(OC)c1OC
growth [1]: 78.1% | growth [2]: 98.7% | growth [3]: 95.5% | growth [4]: 104% | growth [5]: 70.7% | growth [6]: 76% | growth [7]: 89.4% | growth [8]: 89% | growth [9]: 48% | growth [10]: 62.5% | growth [11]: 11.4% | growth [19]: 76.8% | growth [12]: 79.1% | growth [13]: 73.2% | growth [14]: 57.9% | growth [15]: -24.7% (active) | growth [16]: 80.8% | growth [18]: 74.6%

CCCCC1(CC)COC(CCC)OC1 (stereo not given)
growth [1]: 111% | growth [2]: 98% | growth [3]: 117% | growth [4]: 95.9% | growth [5]: 115% | growth [6]: 79.7% | growth [7]: 103% | growth [9]: 114% | growth [10]: 102% | growth [11]: 106% | growth [12]: 106% | growth [13]: 101% | growth [14]: 98.6% | growth [15]: 119% | growth [16]: 98.3% | growth [17]: 101% | growth [18]: 99.7%

COc1cc2c(cc1OC)[C@H](C(=O)O)[C@@H](c1ccc(OC(C)C)c(OC)c1)N(C)C2=O
growth [1]: 96.8% | growth [2]: 89.9% | growth [3]: 83.5% | growth [4]: 92.4% | growth [5]: 105% | growth [6]: 83.3% | growth [7]: 106% | growth [8]: 100% | growth [9]: 118% | growth [10]: 114% | growth [11]: 99.6% | growth [19]: 94.8% | growth [12]: 104% | growth [14]: 116% | growth [15]: 94.5% | growth [16]: 94.4% | growth [18]: 104%

CCCC(=O)c1cc(C)ccc1OC
growth [1]: 108% | growth [2]: 99.7% | growth [3]: 126% | growth [4]: 101% | growth [5]: 106% | growth [6]: 81.5% | growth [7]: 111% | growth [9]: 112% | growth [10]: 119% | growth [19]: 135% | growth [12]: 93.8% | growth [13]: 109% | growth [14]: 96% | growth [15]: 125% | growth [16]: 94.9% | growth [17]: 112%

CCS(=O)(=O)c1cc(=O)[nH]c(=O)[nH]1
growth [1]: 99.9% | growth [2]: 107% | growth [3]: 87.4% | growth [4]: 106% | growth [5]: 106% | growth [6]: 162% | growth [7]: 102% | growth [8]: 100% | growth [9]: 113% | growth [10]: 109% | growth [11]: 128% | growth [19]: 56.9% | growth [12]: 101% | growth [14]: 105% | growth [15]: 122% | growth [16]: 111% | growth [17]: 44.4% | growth [18]: 87.1%

O=C(O)c1ccc(S(=O)(=O)O)cc1
growth [1]: 101% | growth [2]: 99.6% | growth [3]: 98.8% | growth [4]: 99.3% | growth [5]: 109% | growth [6]: 76.3% | growth [7]: 91.5% | growth [8]: 89.7% | growth [9]: 129% | growth [10]: 133% | growth [11]: 114% | growth [19]: 97.2% | growth [12]: 107% | growth [14]: 123% | growth [15]: 107% | growth [16]: 97.9% | growth [18]: 117%
